For 110 sequences, binding signal results are on record in publication PMC10668032, “Altered binding affinity of SIX1-Q177R correlates with enhanced WNT5A and WNT pathway effector expression in Wilms tumor”.

In all, about 33,000 sequences were measured (“e-score”: median about -0.05, highest 2% from about 0.38 on). Only a selection was taken, and the highest values are over-represented in it overall.

This assay deals with T1, SIX1-Q177R homeodomain (human, UniProt Q15475 108-198, Q177R).
T1 sequence: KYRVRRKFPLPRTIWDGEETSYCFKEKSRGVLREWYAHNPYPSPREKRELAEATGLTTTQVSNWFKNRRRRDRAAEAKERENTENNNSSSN
The experiment in a line: universal protein binding microarray; Universal all-10-mer PBM (8x60K, AMADID 030236), 300 nM GST-tagged protein, Alexa Fluor 488 anti-GST; buffer, salt, pH and temperature not stated (as in Berger); high values mean tight binding. The settings on record: protein: ivt; tags: N-terminal GST; dsDNA, one strand shown. The method, boiled down:
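Binding of GST-tagged homeodomains is given as 8-mer E-scores from the Universal PBM Analysis Suite. The proteins were produced by in vitro transcription/translation, quantified by anti-GST western blot against a recombinant GST standard curve, and applied in duplicate at 300 nM final concentration to universal 'all 10-mer' protein binding microarrays (8×60K format).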
As for CACCGTAC, the binding signal stood at 0.365 ± 0.0199 E-score. The same measure for ACTTAGGG: 0.181 ± 0.0198 E-score. The same measure for TGTCTAAA: 0.199 ± 0.0261 E-score. The same measure for GCTAACCC: 0.186 ± 0.00969 E-score; for ACGCCACC: 0.194 ± 0.00825 E-score; for CCAACTAG: 0.223 ± 0.00917 E-score. Turning to CGCCCGAC, the binding signal was 0.184 ± 0.0127 E-score. Take ACGTGTAA: the binding signal turned out to be 0.413 ± 0.0225 E-score.

For the sequence ACCGGTAT, the binding signal was determined as 0.212 ± 0.02 E-score. The same measure for CGGGGGTA: 0.315 ± 0.029 E-score; for GCGAACCC: 0.174 ± 0.0509 E-score; for CACCAAGC: 0.26 ± 0.0355 E-score.

Consider TACCTACA, for which the binding signal is 0.3116 ± 0.00228 E-score. The same measure for GGGAGTCA: 0.221 ± 0.0066 E-score; for GATGATAC: 0.242 ± 0.0302 E-score; for GTCCAACA: 0.216 ± 0.00357 E-score. The same measure for GGATACAA: 0.161 ± 0.00762 E-score; for CGGTATAC: 0.165 ± 0.00282 E-score; for ACGCCCAG: 0.1915 ± 0.000269 E-score.

With AATGATCC, the binding signal is 0.17 ± 0.0375 E-score. For the sequence ACGTGTAC, the binding signal was 0.387 ± 0.0177 E-score.

Take CGTACACG: the binding signal was 0.405 ± 0.0112 E-score.

As for GACACCTC, the binding signal was found to be 0.4825 ± 0.00161 E-score.

Consider CACCGCAA, for which the binding signal turned out to be 0.284 ± 0.0454 E-score. Consider ACACTAGG, for which the binding signal came out at 0.381 ± 0.0153 E-score.

As for GGGAGTAC, the binding signal was found to be 0.2586 ± 0.000728 E-score. As to CCTGTGAC, the binding signal was 0.194 ± 0.0117 E-score.

For CAAACACG, the binding signal was 0.32 ± 0.0109 E-score. The same measure for ACCCACAC: 0.348 ± 0.0152 E-score. The same measure for CTCGAGTA: 0.164 ± 0.00196 E-score; for AATGGGGT: 0.246 ± 0.0257 E-score. Next, CCCGGTAC: 0.22 ± 0.0152 E-score; TATCGACA: 0.212 ± 0.0495 E-score.

As for CACCCTTC, the binding signal was determined as 0.31 ± 0.0119 E-score. The same measure for GCTGTGTA: 0.223 ± 0.0192 E-score; for CACGAGCA: 0.242 ± 0.0191 E-score; for AGGACACG: 0.349 ± 0.0239 E-score. Next, GTGCACAC: 0.271 ± 0.021 E-score; ACAACACC: 0.455 ± 0.00357 E-score; AACACCAA: 0.46725 ± 0.00029 E-score. For the sequence CACAGGAG, the binding signal amounted to 0.168 ± 0.00689 E-score. The same measure for CACTGTAC: 0.194 ± 0.0212 E-score; for ACCAACGA: 0.187 ± 0.00325 E-score.

On to GCGTAACA, for which the binding signal was 0.199 ± 0.0107 E-score. The same measure for CACACTCG: 0.3527 ± 0.00165 E-score. Next, CCCGGGTC: 0.335 ± 0.0417 E-score; ATGACACG: 0.4485 ± 0.00163 E-score; ACACCGTC: 0.4594 ± 0.0011 E-score. Next, ATCCCCTG: 0.156 ± 0.0119 E-score; AGACACCA: 0.458 ± 0.0134 E-score.

In the case of ACACGTCC, the binding signal was 0.373 ± 0.00921 E-score.

On to ACTATGTG, for which the binding signal turned out to be 0.17 ± 0.0249 E-score. Next, ACACGTTG: 0.331 ± 0.0165 E-score; CATGACCC: 0.218 ± 0.0214 E-score. The same measure for CCACTTCC: 0.16 ± 0.0569 E-score. The same measure for AACACTAG: 0.357 ± 0.0233 E-score. As to AGTGTATG, the binding signal came out at 0.36 ± 0.013 E-score. As to CGGTGATC, the binding signal came to 0.163 ± 0.0497 E-score. The same measure for CCCAACAA: 0.199 ± 0.00812 E-score. Turning to AAGGGGGT, the binding signal came to 0.293 ± 0.0313 E-score. On to CACGAAAG, for which the binding signal was 0.16 ± 0.0281 E-score.

Consider GGAGTCGA, for which the binding signal worked out at 0.227 ± 0.0424 E-score. The same measure for ACTCCCAG: 0.262 ± 0.038 E-score; for ACCAGGTG: 0.217 ± 0.0167 E-score; for AAACACGC: 0.336 ± 0.0161 E-score. As for AAGGGGTA, the binding signal stood at 0.2871 ± 0.000587 E-score. Consider GTGCACCA, for which the binding signal turned out to be 0.246 ± 0.0146 E-score. The same measure for CACGGATG: 0.155 ± 0.0314 E-score; for CCCGAACA: 0.1699 ± 0.00103 E-score; for ACACGCAT: 0.383 ± 0.00385 E-score.

As for CGGGTTAC, the binding signal turned out to be 0.159 ± 0.0432 E-score. Next, AGTGTTAG: 0.394 ± 0.00412 E-score; TCCTAGGA: 0.22 ± 0.0107 E-score; ACAAGGGG: 0.185 ± 0.0199 E-score. The same measure for ATAGGTGC: 0.193 ± 0.00788 E-score. Next, GGTTACAC: 0.4536 ± 0.000905 E-score; ATACGACA: 0.18 ± 0.0318 E-score; GGAACCCC: 0.165 ± 0.0247 E-score.

In the case of ACCGGTGC, the binding signal was 0.238 ± 0.0365 E-score. The same measure for CACCAGAC: 0.338 ± 0.00569 E-score; for CAGGGGTA: 0.234 ± 0.0165 E-score; for ATGCACAC: 0.289 ± 0.00704 E-score.

As for ACCTGCCT, the binding signal worked out at 0.198 ± 0.0238 E-score. In the case of ACCACGGA, the binding signal came to 0.178 ± 0.0145 E-score. Next, CACCACGA: 0.28 ± 0.0196 E-score; GCCTACAC: 0.442 ± 0.0046 E-score; CACTAGCC: 0.177 ± 0.031 E-score. With CAGGTGTA, the binding signal turned out to be 0.464 ± 0.00823 E-score. With ACGAACAC, the binding signal is 0.3992 ± 0.00182 E-score. Next, CGTGTGAC: 0.304 ± 0.0135 E-score; TCGCACCA: 0.177 ± 0.0487 E-score.

For the sequence AAGTTACA, the binding signal came out at 0.171 ± 0.00584 E-score. Next, ACTCTGAC: 0.172 ± 0.00272 E-score. Regarding GCGGGGGA, the binding signal stood at 0.157 ± 0.00972 E-score. The same measure for GGTGTGGA: 0.369 ± 0.0214 E-score; for ACTGCATA: 0.2138 ± 0.00024 E-score. Next, GGTGTTAC: 0.474 ± 0.00578 E-score; ATGGATAC: 0.278 ± 0.0318 E-score; ACACCGGT: 0.481 ± 0.00684 E-score.

Regarding ACACCCCT, the binding signal worked out at 0.4748 ± 0.00334 E-score. GCGGGTAA: the binding signal worked out at 0.164 ± 0.019 E-score. Next, CACTATAG: 0.192 ± 0.0146 E-score; CCCGCACA: 0.228 ± 0.0266 E-score. Next, CCGATACC: 0.361 ± 0.0126 E-score; CTGTACAC: 0.41165 ± 0.000233 E-score. The same measure for GTGTTGCA: 0.3853 ± 0.00118 E-score; for GGAACACA: 0.189 ± 0.0298 E-score. Turning to TCTTGACA, the binding signal is 0.167 ± 0.0124 E-score. Turning to ACCCCCTC, the binding signal amounted to 0.324 ± 0.00733 E-score. Next, CCCACCCA: 0.204 ± 0.0309 E-score.
